# Counter-ions that a name gives are not always drawn. The campaign covered roughly 1,700 compounds. About 15 (0.9%) showed activity.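 The calls were made as follows: active = infection cut by 80% or more with cell growth above 90% in both runs; inactive = the rest.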 The full list was thinned out, with actives kept by preference.
# Test system: HSV-1 strain 17 YFP-ICP4 in A549
# Test: HSV-1 infection relative to DMSO (ICP4-YFP per H2B-RFP signal); higher = more viral infection (less antiviral activity), active = hit call of the paper
# Conditions: 10 µM; 48 h; MOI: 0.1
# Experimental: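 Selleck FDA-approved library (L1300) screened in duplicate at 10 µM on A549 H2B-mRuby cells in 384-well plates, infected with HSV-1 strain 17 YFP-ICP4 at MOI 0.1 one hour before drug addition. Imaged after 2 days at 37°C. Cell growth (H2B-RFP) and infection (ICP4-YFP) are expressed as % of DMSO-treated wells. Hits: growth >90% and infection <20% of DMSO.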
row,SMILES,HSV-1 infection
1,CC1=NN(c2ccc(C)c(C)c2)C(=O)/C1=N\Nc1cccc(-c2cccc(C(=O)O)c2)c1O [Eltrombopag Olamine],99% (inactive)
2,CC1=NN(c2ccc(C)c(C)c2)C(=O)/C1=N\Nc1cccc(-c2cccc(C(=O)O)c2)c1O [Eltrombopag],82.4% (inactive)
3,CS(=O)(=O)n1cc2c(n1)CN([C@H]1CO[C@H](c3cc(F)ccc3F)[C@@H](N)C1)C2 [Omarigliptin (MK-3102)],106% (inactive)
4,CCCCCCCCCCCCCCCCOc1nc2ccc(C)cc2c(=O)o1 [Cetilistat],103% (inactive)
5,CCOc1cc2ncc(C#N)c(Nc3ccc(OCc4ccccn4)c(Cl)c3)c2cc1NC(=O)/C=C/CN(C)C [Neratinib (HKI-272)],73.4% (inactive)
6,CC(=O)N1C[C@H](O)C[C@H]1C(=O)O [Oxaceprol],97.8% (inactive)
7,COC[C@H]1C[C@@H](c2nc(-c3ccc4c(c3)COc3cc5c(ccc6nc([C@@H]7CC[C@H](C)N7C(=O)[C@@H](NC(=O)OC)C(C)C)[nH]c65)cc3-4)c[nH]2)N(C(=O)[C@H](NC(=O)OC)c2ccccc2)C1 [Velpatasvir],102% (inactive)
8,CCC/N=C1\S/C(=C\c2ccc(OC[C@H](O)CO)c(Cl)c2)C(=O)N1c1ccccc1C [Ponesimod],57.6% (inactive)
9,CCOc1ccc(Cc2cc([C@]34OC[C@](CO)(O3)[C@@H](O)[C@H](O)[C@H]4O)ccc2Cl)cc1 [Ertugliflozin],114% (inactive)
10,C=C1CC[C@H](O)C/C1=C/C=C1\CCC[C@]2(C)[C@@H]([C@H](C)CCCC(C)(C)O)CC[C@@H]12 [Calcifediol],89.7% (inactive)
11,CCOC(=O)N[C@@H]1CC[C@@H]2[C@@H](C1)C[C@H]1C(=O)O[C@H](C)[C@H]1[C@H]2/C=C/c1ccc(-c2cccc(F)c2)cn1 [Vorapaxar],113% (inactive)
12,CN[C@@H]1[C@@H](O)[C@@H](O[C@@H]2[C@@H](O)[C@H](O[C@H]3O[C@H](CN)[C@@H](O)[C@H](O)[C@H]3O)[C@@H](N)C[C@H]2NC(=O)[C@@H](O)CN)OC[C@]1(C)O [Isepamicin Sulphate],124% (inactive)
13,CO/N=C(\C(=O)N[C@@H]1C(=O)N2C(C(=O)[O-])=C(C[n+]3cccc4c3CCC4)CS[C@H]12)c1csc(N)n1 [Cefpirome sulfate],108% (inactive)
14,CC(C)(CO)C(O)C(=O)NCCCO (racemic) [DL-Panthenol],94% (inactive)
15,CNC[C@H](O)[C@@H](O)[C@H](O)[C@H](O)CO.CNC[C@H](O)[C@@H](O)[C@H](O)[C@H](O)CO.O=C([O-])CN(CCN(CC(=O)[O-])CC(=O)O)CCN(CC(=O)[O-])CC(=O)O.[Gd+3] [Gadopentetate Dimeglumine],77.6% (inactive)
16,COc1ccccc1OCCN [Carvedilol EP IMpurity E],82.6% (inactive)
17,CC(C)[C@H]1C(=O)N[C@@H](CCCN=C(N)N)C(=O)NCC(=O)N[C@@H](CC(=O)O)C(=O)N[C@H](Cc2ccccc2)C(=O)N1C,86.4% (inactive)
18,CNC(=O)c1ccc2cc([C@@]3(O)CCn4cncc43)ccc2c1 [TAK-700 (Orteronel)],58.5% (inactive)
19,Cc1cccc(C)c1N(CC(=O)Nc1ccc(-c2ncon2)cc1)C(=O)C1CCS(=O)(=O)CC1 [Amenamevir],2.63% (active)
20,[OH][Al]([OH])[OH] [Aluminium hydroxide],113% (inactive)
21,COc1ccc([C@]2(C#N)CC[C@@H](C(=O)O)CC2)cc1OC1CCCC1 [Cilomilast],94% (inactive)
22,COc1cc(O)c(C(=O)Nc2nc(C(=O)NCCN(C(C)C)C(C)C)cs2)cc1OC [Acotiamide hydrochloride],75.1% (inactive)
23,COc1cc(O)c(C(=O)Nc2nc(C(=O)NCCN(C(C)C)C(C)C)cs2)cc1OC [Acotiamide],116% (inactive)
24,Cc1c(-c2ccc(O)cc2)n(Cc2ccc(OCCN3CCCCCC3)cc2)c2ccc(O)cc12 [Bazedoxifene Acetate],31.7% (inactive)
25,Cc1c(-c2ccc(O)cc2)n(Cc2ccc(OCCN3CCCCCC3)cc2)c2ccc(O)cc12 [Bazedoxifene HCl],26.6% (inactive)
26,CCCSc1nc(N[C@@H]2C[C@H]2c2ccc(F)c(F)c2)c2nnn([C@@H]3C[C@H](OCCO)[C@@H](O)[C@H]3O)c2n1 [Ticagrelor],87.1% (inactive)
27,C[C@@H]1CCO[C@H]2Cn3cc(C(=O)NCc4ccc(F)cc4F)c(=O)c(O)c3C(=O)N12,122% (inactive)

row,SMILES,HSV-1 infection
1,Cc1cc(N2CCN([C@@H]3CN[C@H](C(=O)N4CCSC4)C3)CC2)n(-c2ccccc2)n1 [Teneligliptin hydrobromide],113% (inactive)
2,CCCCCCCCCCCCCCCCCC(=O)O [Stearic acid],86.7% (inactive)
3,O=C([O-])[C@H](O)[C@@H](O)[C@H](O)[C@H](O)CO.O=C([O-])[C@H](O)[C@@H](O)[C@H](O)[C@H](O)CO.[Ca+2] [Calcium gluconate],83.3% (inactive)
4,Nc1nc(O)c2ncn(CCC(CO)CO)c2n1 [Penciclovir],2.92% (active)
5,CC(=O)OCC(CCn1cnc2cnc(N)nc21)COC(C)=O [Famciclovir],102% (inactive)
6,CCC(=O)O[C@]1(C(=O)CCl)[C@@H](C)C[C@H]2[C@@H]3C[C@H](F)C4=CC(=O)C=C[C@]4(C)[C@@]3(F)[C@@H](O)C[C@@]21C [Halobetasol Propionate],60.2% (inactive)
7,CCc1ccc(Cc2ccc3c(c2)[C@]2(OC3)O[C@H](CO)[C@@H](O)[C@H](O)[C@H]2O)cc1 [Tofogliflozin(CSG 452)],92.2% (inactive)
8,CC[C@H](C)[C@H](N)C(=O)O [isoleucine],114% (inactive)
9,Cc1c(C(=O)NN2CCCCC2)nn(-c2ccc(Cl)cc2Cl)c1-c1ccc(Cl)cc1 [Rimonabant],94.5% (inactive)
10,CC(C)c1nc(CN(C)C(=O)N[C@@H](CCN2CCOCC2)C(=O)N[C@H](CC[C@H](Cc2ccccc2)NC(=O)OCc2cncs2)Cc2ccccc2)cs1 [Cobicistat (GS-9350)],86.4% (inactive)
11,CCN(c1cc(-c2ccc(CN3CCOCC3)cc2)cc(C(=O)NCc2c(C)cc(C)[nH]c2=O)c1C)C1CCOCC1 [Tazemetostat (EPZ-6438)],106% (inactive)
12,Nc1cc(N2CCCCC2)nc(N)[n+]1OS(=O)(=O)[O-] [Minoxidil sulphate],97.8% (inactive)
13,N[C@@H](CCC(=O)O)C(=O)[O-].[Na+] [L-Glutamic acid monosodium salt],84.3% (inactive)
14,Cc1ccc(C(C)C)c(O)c1 [Thymol],95.3% (inactive)
15,CCC(=O)O[C@@H]1CC(=O)O[C@H](C)C/C=C/C=C/[C@H](O)[C@H](C)C[C@H](CC=O)[C@H](O[C@@H]2O[C@H](C)[C@@H](O[C@H]3C[C@@](C)(O)[C@@H](OC(=O)CC)[C@H](C)O3)[C@H](N(C)C)[C@H]2O)[C@H]1OC [Midecamycin],96.5% (inactive)
16,CN(N=O)C(=O)NC1C(O)OC(CO)C(O)C1O (centres undefined) [Streptozotocin (STZ)],73.6% (inactive)
17,O=C(O)CSc1nnc(Br)n1-c1ccc(C2CC2)c2ccccc12 [Lesinurad],87.1% (inactive)
18,CCCCCOc1ccc(-c2cc(-c3ccc(C(=O)N[C@H]4C[C@@H](O)[C@@H](O)NC(=O)[C@@H]5[C@@H](O)[C@@H](C)CN5C(=O)[C@H]([C@H](O)CC(N)=O)NC(=O)[C@H]([C@H](O)[C@@H](O)c5ccc(O)c(OS(=O)(=O)O)c5)NC(=O)[C@@H]5C[C@@H](O)CN5C(=O)[C@H]([C@@H](C)O)NC4=O)cc3)no2)cc1 [Micafungin Sodium],105% (inactive)
19,CCc1c(Cl)c(O)c(Cl)c(O)c1C(=O)O[C@H]1[C@H](O)[C@H](OC)[C@H](OC/C2=C\C=C\C[C@H](O)/C(C)=C/[C@H](CC)[C@@H](O[C@@H]3OC(C)(C)[C@@H](OC(=O)C(C)C)[C@H](O)[C@@H]3O)/C(C)=C/C(C)=C/C[C@@H]([C@@H](C)O)OC2=O)O[C@@H]1C [Fidaxomicin],126% (inactive)
20,CC(=C(CCOC(=O)C(C)C)SSC(CCOC(=O)C(C)C)=C(C)N(C=O)Cc1cnc(C)nc1N)N(C=O)Cc1cnc(C)nc1N (stereo in doubt) [Sulbutiamine],92.2% (inactive)
21,C[N+](C)(C)CC(O)CC(=O)[O-] (racemic) [DL-Carnitine HCl],94.4% (inactive)
22,Nc1ccc(S(=O)(=O)Nc2cncc(Cl)n2)cc1 [Sulfalozine sodium],105% (inactive)
23,C=C[C@]1(C)C[C@@H](OC(=O)CS[C@@H]2C[C@H]3CC[C@@H](C2)N3C)[C@]2(C)[C@H](C)CC[C@]3(CCC(=O)[C@H]32)[C@@H](C)[C@@H]1O [Retapamulin],32.7% (inactive)
24,COc1cccc(-c2c(C)n(Cc3c(F)cccc3C(F)(F)F)c(=O)n(C[C@H](NCCCC(=O)O)c3ccccc3)c2=O)c1F [Elagolix Sodium],109% (inactive)
25,OC(c1ccccc1)(c1ccccc1)C12CC[N+](CCOCc3ccccc3)(CC1)CC2 [Umeclidinium bromide],100% (inactive)
26,CC1CNc2c(cccc2S(=O)(=O)N[C@@H](CCCNC(=N)N)C(=O)N2CC[C@@H](C)C[C@@H]2C(=O)O)C1 (some centres undefined) [Argatroban Monohydrate],97.4% (inactive)
27,CC1CNc2c(cccc2S(=O)(=O)N[C@@H](CCCNC(=N)N)C(=O)N2CC[C@@H](C)C[C@@H]2C(=O)O)C1 (some centres undefined) [Argatroban],99.1% (inactive)
